In PubChem BioAssay (NCI):
Compounds without any hit were thinned out: in the full panel of roughly 79,000, 15% have a hit. Calls of active or inactive are those of the source. Rule as the data show it: active = growth inhibition above about 70%; inactive = the rest.

Legend:
[1] = NCI Yeast Anticancer Drug Screen. Data for the rad52 strain (AID 147);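 also: 0% = growth of vehicle-treated control cultures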; settings: S. cerevisiae rad52 mutant growth inhibition, stronger effect = higher value
Method in brief: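 Read-out: growth inhibition versus vehicle-treated controls. Cells were a DNA repair-deficient yeast strain treated with compounds.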

[2] = NCI Yeast Anticancer Drug Screen. Data for the wt1 strain (AID 149);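 also: 0% = growth of vehicle-treated wt1 cultures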; settings: S. cerevisiae wt1 strain (SPY 50644) growth inhibition, stronger effect = higher value
Method in brief: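 Measured: growth of wt1 yeast under compound versus vehicle treatment, reported as inhibition.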

[3] = NCI Yeast Anticancer Drug Screen. Data for the rad50EPP+ strain (AID 151);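 also: 0% = growth of vehicle-treated control cultures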; settings: S. cerevisiae rad50 mutant strain, stronger effect = higher value
Method in brief: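 Growth inhibition read against vehicle controls in rad50EPP+ yeast, a strain altered in DNA damage repair, after compound exposure.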

[4] = NCI Yeast Anticancer Drug Screen. Data for the mgt1 strain (AID 153); settings: S. cerevisiae mgt1 mutant growth inhibition, stronger effect = higher value
Method in brief: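 mgt1 yeast grown with test compound; read-out is growth inhibition versus vehicle-treated cultures.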

[5] = NCI Yeast Anticancer Drug Screen. Data for the rad50 strain (AID 155);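 also: 0% = growth of vehicle-only cultures of the same strain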; settings: S. cerevisiae rad50 strain growth inhibition, stronger effect = higher value
Method in brief: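 Growth of the mutant yeast was measured after compound exposure and referenced to vehicle-treated cultures.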

[6] = NCI Yeast Anticancer Drug Screen. Data for the mec2-1 strain (AID 157); settings: S. cerevisiae mec2-1 strain, stronger effect = higher value
Method in brief: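 Yeast mec2-1 mutant treated with compound. Readout: growth inhibition vs vehicle controls.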

[7] = NCI Yeast Anticancer Drug Screen. Data for the rad14 strain (AID 159);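 also: 0% = growth of vehicle-treated control cultures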; settings: S. cerevisiae rad14 strain growth inhibition, stronger effect = higher value
Method in brief: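 Here, inhibition of yeast growth was measured after compound exposure, using a strain with a genetic defect in DNA damage repair and vehicle-treated cultures as the reference.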

[8] = NCI Yeast Anticancer Drug Screen. Data for the sgs1 mgt1 strain (AID 161);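 also: 0% = growth of cultures given vehicle only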; settings: S. cerevisiae sgs1 mgt1 strain, stronger effect = higher value
Method in brief: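 Genetically altered yeast, compound exposure, growth inhibition relative to vehicle.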

[9] = NCI Yeast Anticancer Drug Screen. Data for the CLN2oe strain (AID 163);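 also: 0% = growth of vehicle-only control cultures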; settings: S. cerevisiae CLN2oe strain, stronger effect = higher value
Method in brief: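 Read-out: yeast growth inhibition, expressed relative to vehicle-only controls. The strain bears an engineered cell-cycle alteration.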

[10] = NCI Yeast Anticancer Drug Screen. Data for the cln2 rad14 strain (AID 165);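 also: 0% = growth equal to vehicle treated cultures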; settings: S. cerevisiae cln2 rad14 strain, stronger effect = higher value
Method in brief: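 cln2 rad14 yeast strain; compound exposure; growth inhibition read vs vehicle controls.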

[11] = NCI Yeast Anticancer Drug Screen. Data for the bub3 strain (AID 167); settings: S. cerevisiae bub3 mutant strain, stronger effect = higher value
Method in brief: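 Whole-cell yeast assay. The mutant strain was incubated with compounds, and growth inhibition was determined by comparison with vehicle-treated cells.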

[12] = NCI Yeast Anticancer Drug Screen. Data for the wt2 strain (AID 169);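 also: 0% = growth of vehicle-treated yeast cultures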; settings: S. cerevisiae wt2 strain growth inhibition, stronger effect = higher value
Method in brief: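 Read-out: growth inhibition versus vehicle-treated control cultures after compound exposure of the yeast strain.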

[13] = NCI Yeast Anticancer Drug Screen. Data for the sgs1 strain (AID 173);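 also: 0% = growth of vehicle-only control cultures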; settings: S. cerevisiae sgs1 mutant, stronger effect = higher value
Method in brief: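 Read-out: yeast growth inhibition relative to vehicle controls, following compound exposure of a strain with a defined DNA repair/cell cycle alteration.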

[14] = NCI Yeast Anticancer Drug Screen. Data for the mlh1 rad18 strain (AID 175); settings: S. cerevisiae mlh1 rad18 strain growth inhibition, stronger effect = higher value
Method in brief: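 Yeast w/ defined DNA-repair lesions; compound exposure; growth vs vehicle controls → % inhibition.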

[15] = at 5.0 µM (retest, dose inferred, filed as 0.5)
[16] = at 50.0 µM (retest, dose inferred, filed as 5.0)

Measured: growth inhibition

CC[C@@]1(O)C(=O)OCc2c1cc1n(c2=O)Cc2cc3ccccc3nc2-1
active: [1]; at 1.2 µM 97% | [1]; at 3.7 µM 98% | [1]; at 11.0 µM 98% | [1]; at 33.0 µM 97% | [1]; at 100.0 µM 95% | [2]; at 11.0 µM 90% | [2]; at 33.0 µM 94% | [2]; at 100.0 µM 95% | [3]; at 1.2 µM 89% | [3]; at 3.7 µM 95% | [3]; at 11.0 µM 97% | [3]; at 33.0 µM 97% | [3]; at 100.0 µM 96% | [4]; at 11.0 µM 79% | [4]; at 33.0 µM 91% | [4]; at 100.0 µM 92% | [5]; at 1.2 µM 97% | [5]; at 3.7 µM 97% | [5]; [15] 97% | [5]; at 11.0 µM 96% | [5]; at 33.0 µM 96% | [5]; [16] 97% | [5]; at 50.0 µM 86.9% | [5]; at 100.0 µM 95% | [6]; at 3.7 µM 95% | [6]; [15] 73% | [6]; at 11.0 µM 97% | [6]; at 33.0 µM 98% | [6]; [16] 98% | [6]; at 50.0 µM 88.2% | [6]; at 100.0 µM 97% | [7]; at 11.0 µM 89% | [7]; at 33.0 µM 97% | [7]; at 100.0 µM 96% | [8]; [16] 95% | [8]; at 50.0 µM 81.7% | [9]; at 11.0 µM 89% | [9]; at 33.0 µM 93% | [9]; at 100.0 µM 91% | [10]; [16] 89% | [11]; at 11.0 µM 90% | [11]; at 33.0 µM 95% | [11]; [16] 90% | [11]; at 50.0 µM 78.5% | [11]; at 100.0 µM 96% | [12]; at 11.0 µM 92% | [12]; at 33.0 µM 97% | [12]; at 100.0 µM 96% | [13]; at 3.7 µM 82% | [13]; at 11.0 µM 95% | [13]; at 33.0 µM 96% | [13]; at 100.0 µM 95% | [14]; [16] 93% | [14]; at 50.0 µM 81.7%
inactive: [2]; at 1.2 µM 2% | [2]; at 3.7 µM 39% | [4]; at 1.2 µM 0% | [4]; at 3.7 µM 6% | [6]; at 1.2 µM 47% | [7]; at 1.2 µM 21% | [7]; at 3.7 µM 55% | [8]; [15] 53% | [9]; at 1.2 µM 8% | [9]; at 3.7 µM 55% | [10]; [15] 14% | [10]; at 50.0 µM 58% | [11]; at 1.2 µM -12% | [11]; at 3.7 µM 15% | [11]; [15] -16% | [12]; at 1.2 µM 17% | [12]; at 3.7 µM 57% | [13]; at 1.2 µM 29% | [14]; [15] 39%
